Data taken from PubChem BioAssay AID1159580 (chemical genetic matrix, 2015).
Screen size: about 5,500 compounds; about 2,000 (36%) were called active. Not shown: some 18% with an inconclusive outcome. Rule as the data show it: active = normalized growth mostly below about 0.91 (no sharp cut-off); inconclusive = no clear call, values can overlap the other calls; inactive = mostly above about 0.92. This is one part of the list.

Test: chemical genetic growth profiling, strain panel (AID 1159580);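 also: tested at 20 µM; growth read once vehicle control cultures reached saturation at 30 °C; 1 = growth at the plate median or of vehicle wells; lower values mean less growth of the strain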
Conditions: S. cerevisiae deletion strains, growth OD
[1] = locus YDL101C, strain DUN1, active compounds read low
[2] = locus YHR030C, strain SLT2, active compounds read low
[3] = locus YHR079C, strain IRE1, active compounds read low
[4] = locus YJL095W, strain BCK1, active compounds read low
[5] = locus YJR066W, strain TOR1, active compounds read low
[6] = locus YLR113W, strain HOG1, active compounds read low
[7] = locus YNL183C, strain NPR1, active compounds read low
[8] = locus YOR231W, strain MKK1, active compounds read low
[9] = locus YPL256C, strain CLN2, active compounds read low

Measured: normalized growth

OC1CCN(c2cc(C(F)(F)F)nc3cc(Cl)cc(Cl)c23)CC1
active: [2] 0.793
inactive: locus YAR019C, strain CDC15, active compounds read low 0.982 | locus YBL105C, strain PKC1, active compounds read low 0.984 | locus YBR135W, strain CKS1, active compounds read low 0.978 | locus YBR136W, strain MEC1, active compounds read low 0.978 | locus YBR160W, strain CDC28, active compounds read low 0.973 | locus YDL017W, strain CDC7, active compounds read low 0.977 | locus YDL028C, strain MPS1, active compounds read low 0.982 | [1] 0.976 | locus YDL108W, strain KIN28, active compounds read low 0.979 | locus YDL132W, strain cdc53, active compounds read low 0.969 | locus YDL214C, strain PRR2, active compounds read low 0.98 | locus YDR052C, strain DBF4, active compounds read low 0.989 | locus YDR054C, strain cdc34, active compounds read low 0.969 | locus YDR226W, strain ADK1, active compounds read low 0.973 | locus YDR477W, strain SNF1, active compounds read low 0.913 | locus YER123W, strain YCK3, active compounds read low 0.965 | locus YER133W, strain GLC7, active compounds read low 0.971 | locus YFL009W, strain cdc4, active compounds read low 0.986 | locus YFL029C, strain CAK1, active compounds read low 0.984 | locus YFR003C, strain YPI1, active compounds read low 0.978 | locus YFR019W, strain FAB1, active compounds read low 1 | locus YFR028C, strain CDC14, active compounds read low 0.979 | locus YGR040W, strain KSS1, active compounds read low 0.921 | locus YGR052W, strain FMP48, active compounds read low 1.1 | locus YGR092W, strain DBF2, active compounds read low 0.994 | [3] 0.979 | locus YHR082C, strain KSP1, active compounds read low 1.06 | locus YHR205W, strain SCH9, active compounds read low 0.975 | locus YIL147C, strain SLN1, active compounds read low 0.976 | [4] 0.887 | locus YJL128C, strain PBS2, active compounds read low 0.989 | locus YJL157C, strain FAR1, active compounds read low 0.972 | locus YJR016C, strain ILV3, active compounds read low 0.984 | locus YJR066W, strain TOR1 (second series), active compounds read low 0.963 | [5] 0.938 | locus YKL048C, strain ELM1, active compounds read low 0.979 | locus YKL067W, strain YNK1, active compounds read low 0.977 | locus YKL101W, strain HSL1, active compounds read low 0.984 | locus YKL193C, strain SDS22, active compounds read low 0.969 | locus YKL203C, strain TOR2, active compounds read low 0.987 | [6] 0.951 | locus YLR133W, strain CKI1, active compounds read low 0.976 | locus YLR403W, strain SFP1, active compounds read low 0.992 | locus YML070W, strain DAK1, active compounds read low 0.969 | locus YMR001C, strain CDC5, active compounds read low 0.971 | locus YMR205C, strain PFK2 (second series), active compounds read low 0.975 | locus YMR277W, strain FCP1, active compounds read low 0.97 | locus YNL006W, strain LST8, active compounds read low 0.968 | locus YNL020C, strain ARK1, active compounds read low 0.972 | locus YNL161W, strain CBK1, active compounds read low 0.975 | [7] 0.971 | locus YNL207W, strain RIO2, active compounds read low 0.979 | locus YNL222W, strain SSU72, active compounds read low 0.98 | locus YNL307C, strain MCK1 (second series), active compounds read low 0.962 | locus YOL078W, strain AVO1, active compounds read low 0.98 | locus YOL136C, strain PFK27, active compounds read low 0.981 | locus YOR061W, strain CKA2, active compounds read low 0.964 | locus YOR119C, strain RIO1, active compounds read low 1.01 | [8] 0.946 | locus YOR329C, strain SCD5, active compounds read low 0.986 | locus YPL031C, strain PHO85, active compounds read low 0.908 | locus YPL153C, strain RAD53, active compounds read low 0.937 | locus YPL204W, strain HRR25, active compounds read low 0.938 | locus YPL209C, strain IPL1, active compounds read low 0.971 | [9] 0.947 | locus YPR025C, strain CCL1, active compounds read low 0.969 | locus YPR106W, strain ISR1, active compounds read low 0.991 | locus YPR111W, strain DBF20, active compounds read low 0.985 | strain NNK1, active compounds read low 1 | strain TSCII, active compounds read low 0.97

CC(=O)Nc1c(C)c(C)c(C)c(C)c1NC(C)=O
active: locus YPL241C, strain CIN2, active compounds read low 1.15 [resistant]
inactive: locus YAL013W, strain DEP1, active compounds read low 1.01 | locus YBR229C, strain ROT2, active compounds read low 1.01 | [1] 1 | locus YDL134C, strain PPH21, active compounds read low 1 | locus YDR150W, strain NUM1, active compounds read low 0.989 | locus YEL061C, strain CIN8, active compounds read low 1.02 | locus YGR078C, strain PAC10, active compounds read low 0.994 | [2] 1.14 | locus YHR087W, strain rtc3, active compounds read low 0.997 | locus YJR043C, strain POL32, active compounds read low 1.01 | locus YJR075W, strain HOC1, active compounds read low 0.988 | locus YLR039C, strain RIC1, active compounds read low 1.04 | locus YLR058C, strain SHM2 (second series), active compounds read low 1.02 | locus YLR085C, strain ARP6, active compounds read low 1.07 | locus YLR262C, strain YPT6, active compounds read low 1.02 | locus YML094W, strain GIM5, active compounds read low 1.04 | locus YMR219W, strain ESC1, active compounds read low 1.02 | locus YMR263W, strain SAP30, active compounds read low 1.01 | locus YNL153C, strain GIM3, active compounds read low 0.995 | locus YNL298W, strain CLA4 (second series), active compounds read low 1.06 | locus YNL322C, strain KRE1, active compounds read low 1.01 | locus YNR030W, strain Alg12, active compounds read low 1.03 | locus YPL055C, strain LGE1, active compounds read low 1.03 | locus YPR135W, strain CTF4, active compounds read low 1.09

CC(=O)Nc1c(I)c(NC(C)=O)c(I)c(C(=O)O)c1I
inactive: [2] 0.975 | [3] 1 | [4] 0.989 | [5] 0.932 | [6] 0.977 | [7] 0.941 | [8] 0.99 | [9] 0.974
